Data on 30 compounds can be found in PubChem BioAssay (EPA / NIEHS).

Activity calls are given as the source filed them. The calls were made as follows: active = hit-call score of the fitted dose curve at least 0.9, where 1 is the maximum; inactive = score below 0.9.

Assay [1] in a line: ATG_CRE_CIS: Attagene CIS-FACTORIAL HepG2 Assay for human cAMP Responsive Element (CRE) binding protein 3 (AID 2282926). As to conditions: HepG2 CRE cis-reporter, Attagene multiplexed mRNA; actives raise or lower the signal. The essentials: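 Cells carrying cis-regulated reporter constructs respond through their own endogenous factors. After 24 h treatment, RNA is reverse-transcribed, amplified, labelled and sized by capillary electrophoresis; up- and down-regulation are both scored against vehicle.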

Assay [2] concerns the target CCAAT/enhancer-binding protein beta (Homo sapiens) (UniProt P17676). Description: ATG_C_EBP_CIS: Attagene CIS-FACTORIAL HepG2 Assay for human CCAAT/Enhancer Binding Protein (C/EBP) beta (AID 2282927). Particulars: HepG2 Attagene cis-factorial transcription factor reporter; actives raise or lower the signal. The essentials: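 Endogenous C/EBPb-driven reporter transcripts measured in transfected human HepG2 cells at 24 h via RT-PCR and capillary electrophoresis of labelled fragments. Activity fitted in both directions relative to DMSO baseline.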

A short description of assay [3]: ATG_DR4_LXR_CIS: Attagene CIS-FACTORIAL HepG2 Assay for human Liver X Receptor (LXR), DR4 submotif (AID 2282929). As to conditions: HepG2 Attagene DR4 cis-reporter, mRNA transcription; actives raise or lower the signal. In short, it runs like this: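 Fluorescence intensity of labelled reporter cDNA fragments, separated by capillary electrophoresis, gives the signal. HepG2 cells bearing cis-regulated reporter constructs were treated 24 h; activity fitted bidirectionally relative to DMSO negative control.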

Assay [4] deals with Aryl hydrocarbon receptor (Homo sapiens) (UniProt P35869). Description: ATG_Ahr_CIS: Attagene CIS-FACTORIAL HepG2 Assay for human Aryl Hydrocarbon Receptor (Ahr) (AID 2282930). As to conditions: HepG2 AhR cis-factorial reporter transcription; actives raise or lower the signal. In short, it runs like this: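 Reporter mRNA levels, quantified by RT-PCR and fluorescent capillary electrophoresis, reflect endogenous AhR transcriptional activity in HepG2 cells carrying transfected cis-promoter reporter constructs. Readout at 24 h post-dose; gain or loss fitted against DMSO baseline.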
Chain of Aryl hydrocarbon receptor (Homo sapiens) (P35869 whole entry, looked up): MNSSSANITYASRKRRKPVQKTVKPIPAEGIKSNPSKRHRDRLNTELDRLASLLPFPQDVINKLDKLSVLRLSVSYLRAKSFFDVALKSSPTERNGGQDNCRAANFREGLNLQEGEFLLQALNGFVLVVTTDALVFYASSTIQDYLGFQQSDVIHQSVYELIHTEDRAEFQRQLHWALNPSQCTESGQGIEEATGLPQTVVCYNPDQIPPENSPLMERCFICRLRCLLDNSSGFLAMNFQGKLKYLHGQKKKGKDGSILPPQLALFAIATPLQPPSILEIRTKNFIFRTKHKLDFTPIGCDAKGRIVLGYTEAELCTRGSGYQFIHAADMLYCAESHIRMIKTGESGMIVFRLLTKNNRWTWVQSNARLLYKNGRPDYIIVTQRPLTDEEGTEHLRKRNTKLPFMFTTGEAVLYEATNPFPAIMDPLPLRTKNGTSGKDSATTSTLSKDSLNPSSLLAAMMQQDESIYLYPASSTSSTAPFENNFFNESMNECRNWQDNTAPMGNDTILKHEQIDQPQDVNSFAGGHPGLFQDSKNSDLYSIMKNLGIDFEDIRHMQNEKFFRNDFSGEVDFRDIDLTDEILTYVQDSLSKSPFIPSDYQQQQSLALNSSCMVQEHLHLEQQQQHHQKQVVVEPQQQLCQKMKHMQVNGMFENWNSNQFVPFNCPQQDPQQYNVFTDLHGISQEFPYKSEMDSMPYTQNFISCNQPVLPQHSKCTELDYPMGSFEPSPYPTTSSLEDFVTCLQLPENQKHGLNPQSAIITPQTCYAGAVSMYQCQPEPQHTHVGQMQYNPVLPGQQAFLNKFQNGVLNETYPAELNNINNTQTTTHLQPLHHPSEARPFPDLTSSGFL

The nature of assay [5]: ATG_AP_1_CIS: Attagene CIS-FACTORIAL HepG2 Assay for human Activator Protein 1 (AP-1) (AID 2282931). Particulars: HepG2 Attagene cis-factorial AP-1 reporter mRNA; actives raise or lower the signal. The essentials: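 Multiplexed HepG2 reporter assay, 24 h dosing. mRNA induction detected by RT-PCR plus capillary electrophoresis. Activity fitted in both directions against DMSO.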

A short description of assay [6]: ATG_AP_2_CIS: Attagene CIS-FACTORIAL HepG2 Assay for human Activator Protein 2 (AP-2) (AID 2282932). Particulars: HepG2 AP-2 cis-reporter, Attagene transcription factor profiling; actives raise or lower the signal. In short, it runs like this:
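Endogenous transcription factor activity is reported through transfected multiplex reporter constructs in HepG2, after 24 h of compound exposure. Transcripts were quantified by RT-PCR and capillary electrophoresis of fluorescent fragments. Bidirectional fit against DMSO.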

Assay [7] in a line: ATG_BRE_CIS: Attagene CIS-FACTORIAL HepG2 Assay for human Bone Morphogenetic Protein (BMP) Response Element (BRE) (AID 2282933). As to conditions: HepG2 BMP response element reporter, Attagene transcription factor profiling; actives raise or lower the signal. In short, it runs like this:
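After a 24 h chemical treatment, transiently transfected HepG2 cells were lysed for RNA; reporter transcripts were quantified by fluorescent RT-PCR and capillary electrophoresis, normalised to DMSO.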

In assay [8] the target is Retinoic acid receptor alpha (Homo sapiens) (UniProt P10276). Description: ATG_DR5_RAR_CIS: Attagene CIS-FACTORIAL HepG2 Assay for human Retinoic Acid Receptor Alpha (RARE), DR5 submotif (AID 2282934). As to conditions: HepG2 Attagene cis-factorial RARE DR5 reporter, mRNA; actives raise or lower the signal. In short, it runs like this: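 Reporter transcripts from a DR5-regulated unit, measured via RT-PCR plus capillary electrophoresis, reflect endogenous RAR activity in transiently transfected human HepG2 liver cells. Exposure lasted 24 h; gain or loss of signal scored against DMSO.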
Chain of Retinoic acid receptor alpha (Homo sapiens) (P10276 whole entry, looked up): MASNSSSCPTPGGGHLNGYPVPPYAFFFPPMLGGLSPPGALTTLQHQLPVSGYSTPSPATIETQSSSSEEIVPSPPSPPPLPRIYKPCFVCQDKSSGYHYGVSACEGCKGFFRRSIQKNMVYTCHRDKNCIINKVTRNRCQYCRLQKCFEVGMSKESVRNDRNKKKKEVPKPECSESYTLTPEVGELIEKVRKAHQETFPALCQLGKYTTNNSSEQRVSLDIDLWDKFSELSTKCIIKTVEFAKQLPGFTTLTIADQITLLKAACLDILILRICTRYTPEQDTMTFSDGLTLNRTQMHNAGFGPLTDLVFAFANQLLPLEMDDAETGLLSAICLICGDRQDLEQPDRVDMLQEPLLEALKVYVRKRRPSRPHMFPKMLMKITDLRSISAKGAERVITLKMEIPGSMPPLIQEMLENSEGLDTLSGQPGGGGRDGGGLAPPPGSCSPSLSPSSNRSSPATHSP

Assay [9] in a line: ATG_CMV_CIS: Attagene CIS-FACTORIAL HepG2 Assay for human CMV (Internal Marker) (AID 2282928).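 Also: endpoint acts as a background internal control marker rather than a target.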 As to conditions: HepG2 CMV promoter reporter, transcription factor profiling; actives raise or lower the signal. The essentials:
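Readout: fluorescent reporter cDNA fragments separated by capillary electrophoresis after RT-PCR and HpaI cut. Cells: HepG2 carrying transfected cis-promoter reporter constructs, dosed 24 h. Endpoint serves as background internal-marker control, fit bidirectionally versus DMSO.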

Chain of CCAAT/enhancer-binding protein beta (Homo sapiens) (P17676 whole entry, looked up, the tested form may be a part): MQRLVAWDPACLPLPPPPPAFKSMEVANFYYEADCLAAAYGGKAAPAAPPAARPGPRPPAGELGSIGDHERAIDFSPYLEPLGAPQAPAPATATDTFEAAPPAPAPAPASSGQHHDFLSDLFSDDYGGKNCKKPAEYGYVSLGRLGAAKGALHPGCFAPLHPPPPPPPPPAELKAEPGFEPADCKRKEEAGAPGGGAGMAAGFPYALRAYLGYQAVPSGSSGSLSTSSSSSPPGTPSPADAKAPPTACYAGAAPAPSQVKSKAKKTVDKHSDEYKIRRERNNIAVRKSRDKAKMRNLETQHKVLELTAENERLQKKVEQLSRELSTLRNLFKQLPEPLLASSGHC

Regarding `N#CCCNCCC#N`, the outcome in [1], in assay [2], in assay [3], in [4], in assay [5] and in assay [6] was inactive. For the same compound, the result in assay [7] was inactive.
Turning to `CN(C)c1ccc(C=O)cc1`, the outcome in assay [1], in [2], in assay [3], in assay [4], in assay [6] and in assay [7] was inactive.
For orientation: AC50 means the concentration at which the activity in the assay is half-maximal. Take `CCCCOCCOC(=O)c1ccccc1C(=O)OCCOCCCC`: the outcome in [1], in assay [2], in assay [6], in [7] and in assay [8] was inactive. Further, in assay [3], the AC50 is 55.8 µM (active).
For `CCCCCCCCCCCCCCCCCC(=O)OCCCCCCCCCCCCCC(C)C`, the result in [2], in assay [9], in assay [3], in [4], in assay [5] and in assay [6] was inactive. The result in assay [7] was inactive.
In the case of `OCCCO`, the result in assay [1], in assay [2], in [4], in [6], in assay [7] and in assay [8] was inactive.
With `CCCCOCCOCCO`, the outcome in assay [1], in assay [2], in assay [3], in [4], in [6] and in assay [7] was inactive. Besides, the compound was classed as inactive in assay [8].
Take `Cc1ccc(C(C)(C)O)cc1`: the call in assay [1], in assay [2], in assay [3], in [4], in assay [6] and in [7] was inactive.
As to `CCCCCCCCCCCCCC(=O)OCC`, the outcome in [1], in [2], in assay [3], in assay [5], in [6] and in assay [7] was inactive. In addition, the compound was called inactive in [8].
Consider `CCC(=O)OC/C=C(\C)CCC=C(C)C`, for which the compound was called inactive in [1], in assay [2], in [3], in assay [4], in [5] and in [6]. Further, the compound was classed as inactive in assay [7].
Regarding `CCCCCCCCCCCCN1CCOCC1`, the compound was called inactive in [1], in assay [2], in assay [4] and in assay [6]. Besides, the AC50 was 60.5 µM (active) in assay [3], 51.8 µM (active) in [5] and 47.7 µM (active) in assay [7].
With `O=C(OCc1ccccc1)c1ccccc1O`, the result in assay [1], in assay [2], in [6] and in assay [8] was inactive. Besides, the AC50 in [3] is 55.1 µM (active); in assay [4], 61.9 µM (active); in assay [7], 133 µM (active).
With `CCNC(=S)NCC`, the outcome in [2], in assay [9], in [3], in assay [4], in assay [5] and in assay [6] was inactive. Besides, the result in assay [7] was inactive.
In the case of `CC(=O)OC/C=C(C)/C=C/C=C(C)/C=C/C1=C(C)CCCC1(C)C`, the compound was classed as inactive in assay [1], in [2], in [3], in [4], in assay [6] and in assay [7]. The AC50 in [5] was 40.6 µM (active).
Take `CCCCCCCC1CCCC1=O` (stereo not drawn): the result in [1], in [2], in assay [3], in [4], in assay [5] and in assay [6] was inactive. The compound was called inactive in [7] and in [8].
In the case of `CC(=O)C1=C(C)[C@@H]2C[C@@]3(C1)[C@H](C)CC[C@H]3C2(C)C`, the concentration at half-maximal activity (AC50) in [1] was 76.3 µM (active); in assay [3], 58.8 µM (active); in [4], 55.3 µM (active); in [5] it was 76.9 µM (active). Also, the outcome in assay [2], in assay [6] and in assay [7] was inactive.
`CCOc1ccc(NC(C)=O)cc1`: the result in [1], in assay [2], in [3], in assay [4], in [6] and in [7] was inactive.
In the case of `CC(=O)C1C(=O)C=C(C)OC1=O` (stereo not drawn), the compound was classed as inactive in [1], in [2], in [3], in assay [5], in assay [6] and in [7]. The outcome in [8] was inactive.
As to `CC(C)(C)c1ccc(S)cc1`, the result in assay [2], in [9], in assay [3], in assay [4], in assay [5] and in [6] was inactive. The result in assay [7] was inactive.
As to `CCCCOCC(C)OCC(C)O` (stereo not drawn), the compound was called inactive in assay [1], in assay [2], in assay [3], in assay [4], in [5] and in assay [6]. Besides, in assay [7], the outcome was inactive.
`CC(=O)OC(C)(C)C`: the compound was classed as inactive in assay [1], in assay [2], in assay [3], in assay [4], in assay [5] and in assay [6]. Besides, the compound was classed as inactive in [7].
As for `C=CCCCCCCCCC(=O)OCC`, the compound was called inactive in assay [1], in assay [2], in assay [4], in assay [5], in [6] and in assay [7].
As to `C=CC(C)CCCC(C)(C)O` (stereo not drawn), the outcome in assay [1], in assay [2], in [3], in assay [4], in [5] and in assay [6] was inactive. Moreover, the compound was called inactive in assay [7] and in assay [8].
For `CCOC(=O)C(=O)OCC`, the call in [1], in assay [2], in assay [3], in assay [5], in assay [6] and in assay [7] was inactive. In [8], the compound was classed as inactive.
Turning to `CCCCCC1CCC(=O)O1` (stereo not drawn), the call in assay [1], in assay [2], in [3], in assay [5], in [6] and in assay [7] was inactive.
As to `CCC(C)(CCCC(C)C)OC(C)=O` (stereo not drawn), the outcome in [2], in assay [9], in assay [3], in assay [5], in assay [6] and in assay [7] was inactive. Moreover, the AC50 in assay [4] was 71.4 µM (active).
For the compound `O=C(O)c1ccccc1O`, the compound was classed as inactive in assay [1], in [2], in assay [3], in assay [5], in assay [6] and in assay [7]. For the same compound, in assay [8], the compound was called inactive.
For the compound `C=C(C)C(N)=O`, the compound was classed as inactive in assay [1], in [2], in [3], in assay [4], in assay [5] and in assay [6]. In addition, the compound was classed as inactive in assay [7] and in [8].
As to `CCCCCCCOC(C)=O`, the outcome in assay [2], in [9], in assay [3], in [4], in assay [5] and in assay [6] was inactive. For the same compound, the compound was classed as inactive in assay [7] and in assay [8].
In the case of `Nc1ccc(N)c([N+](=O)[O-])c1`, the outcome in assay [2], in assay [3], in [6], in assay [7] and in [8] was inactive. Further, the results for the AC50 in [9] and in [4] were 77.1 µM (active) [middle of 5 runs] and 3.14 µM (active) [middle of 5 runs], respectively.
For `COc1ccc(C(C)=O)cc1`, the outcome in assay [2], in assay [9], in [3], in assay [4], in [5] and in assay [6] was inactive. The compound was called inactive in assay [7] and in assay [8].
